Data: PubChem BioAssay
Activity calls are given as the source filed them.

Legend:
[1] = tested on: Plasmodium falciparum Sir2 (PF13_0152, Sir2A); test: Plasmodium falciparum Sir2A binding compounds – biochemical, small-molecule microarray, 635 nm fluorescence, primary screen (AID 1098); conditions: fluorescence 635 nm, higher = more signal;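 also: score merges spot fluorescence intensity with its signal-to-noise ratio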
[2] = probe aDKK1 binding to arrayed compounds – biochemical, biotinylated probe, 635/667 nm fluorescence, primary screen (AID 1099); conditions: small-molecule microarray, higher = more signal;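 also: score merges 667nm spot fluorescence with signal to noise across triplicate slides; reference of the scale not given here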
[3] = probe aCHRDL2 binding to arrayed compounds – biochemical, biotinylated probe, 635/667 nm fluorescence, primary screen (AID 1100); conditions: small-molecule microarray, higher = more signal
[4] = change in splice reporter luminescence, either direction, cell-based, HEK293, spliceosome inhibition project, primary screen (AID 1101); conditions: HEK293 splicing luciferase reporter, 24 h, higher = more signal, called active from +8 up or from −8 down;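 also: HEK293 cells carrying a splicing-competent luciferase reporter gene; test concentration not given here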
[5] = molecular target: Fibroblast growth factor 10 (Homo sapiens) (UniProt O15520); test: compounds binding fibroblast growth factor 10 – biochemical, small-molecule microarray, 635 nm fluorescence, primary screen (AID 1102); conditions: FGF10 binding, fluorescence 635 nm, higher = more signal
Chain of Fibroblast growth factor 10 (Homo sapiens) (O15520 whole entry, looked up): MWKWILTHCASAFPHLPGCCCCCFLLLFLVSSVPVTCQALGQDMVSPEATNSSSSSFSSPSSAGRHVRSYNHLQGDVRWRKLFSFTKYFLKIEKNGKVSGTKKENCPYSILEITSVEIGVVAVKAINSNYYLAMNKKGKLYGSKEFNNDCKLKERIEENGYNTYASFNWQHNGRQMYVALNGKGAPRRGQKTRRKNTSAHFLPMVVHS

[6] = tested on: glycogen synthase kinase-3 (GSK3A per assay name; protocol says GSK3B); test: compounds binding glycogen synthase kinase-3 – biochemical, small-molecule microarray, 635 nm fluorescence, GSK3A, primary screen (AID 1103); conditions: fluorescence 635 nm, higher = more signal; also: the record names both GSK3A and GSK3B
[7] = molecular target: Epidermal growth factor receptor (Homo sapiens) (UniProt P00533); test: compounds binding epidermal growth factor receptor – biochemical, small-molecule microarray, 635 nm fluorescence, primary screen (AID 1104); conditions: EGFR binding, higher = more signal;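 also: score merges 667 nm emission intensity with spot signal to noise over triplicate slides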
Chain of Epidermal growth factor receptor (Homo sapiens) (P00533 whole entry, looked up): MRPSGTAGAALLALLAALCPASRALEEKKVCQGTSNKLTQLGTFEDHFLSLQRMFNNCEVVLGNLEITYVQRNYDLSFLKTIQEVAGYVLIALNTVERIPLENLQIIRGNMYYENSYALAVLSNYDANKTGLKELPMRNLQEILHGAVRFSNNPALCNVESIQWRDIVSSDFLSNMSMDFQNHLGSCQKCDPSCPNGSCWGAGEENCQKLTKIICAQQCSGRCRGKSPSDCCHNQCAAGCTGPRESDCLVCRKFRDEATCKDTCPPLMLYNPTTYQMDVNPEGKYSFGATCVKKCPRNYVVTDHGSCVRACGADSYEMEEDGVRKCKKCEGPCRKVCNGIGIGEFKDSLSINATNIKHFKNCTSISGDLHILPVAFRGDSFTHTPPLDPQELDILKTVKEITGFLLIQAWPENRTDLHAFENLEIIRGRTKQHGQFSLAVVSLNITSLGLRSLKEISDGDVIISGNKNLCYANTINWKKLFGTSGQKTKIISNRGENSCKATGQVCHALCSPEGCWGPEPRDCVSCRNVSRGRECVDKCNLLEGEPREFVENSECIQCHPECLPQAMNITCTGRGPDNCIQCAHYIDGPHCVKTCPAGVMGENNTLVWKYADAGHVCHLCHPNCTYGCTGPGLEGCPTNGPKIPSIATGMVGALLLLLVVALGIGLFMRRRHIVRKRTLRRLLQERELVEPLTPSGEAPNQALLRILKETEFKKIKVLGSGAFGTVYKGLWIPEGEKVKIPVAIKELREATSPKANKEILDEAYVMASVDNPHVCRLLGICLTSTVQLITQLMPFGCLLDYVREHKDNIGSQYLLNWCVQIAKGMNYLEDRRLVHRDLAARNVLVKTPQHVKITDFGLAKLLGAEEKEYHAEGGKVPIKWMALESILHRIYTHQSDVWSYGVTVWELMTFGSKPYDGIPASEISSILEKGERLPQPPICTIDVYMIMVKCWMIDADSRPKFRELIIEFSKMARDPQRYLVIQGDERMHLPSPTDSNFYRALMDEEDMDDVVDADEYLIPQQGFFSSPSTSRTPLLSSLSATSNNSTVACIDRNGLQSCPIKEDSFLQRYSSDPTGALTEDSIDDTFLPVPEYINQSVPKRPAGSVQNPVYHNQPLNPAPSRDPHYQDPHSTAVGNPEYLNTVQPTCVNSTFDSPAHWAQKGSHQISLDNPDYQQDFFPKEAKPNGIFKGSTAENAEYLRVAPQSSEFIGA

[8] = molecular target: Follistatin-related protein 3 (Homo sapiens) (UniProt O95633); test: compounds binding follistatin-related protein 3 – biochemical, small-molecule microarray, 635 nm fluorescence, primary screen (AID 1105); conditions: FSTL3 binding, higher = more signal;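 also: score merges emission near 667 nm and signal to noise per printed spot across three slides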
Chain of Follistatin-related protein 3 (Homo sapiens) (O95633 whole entry, looked up): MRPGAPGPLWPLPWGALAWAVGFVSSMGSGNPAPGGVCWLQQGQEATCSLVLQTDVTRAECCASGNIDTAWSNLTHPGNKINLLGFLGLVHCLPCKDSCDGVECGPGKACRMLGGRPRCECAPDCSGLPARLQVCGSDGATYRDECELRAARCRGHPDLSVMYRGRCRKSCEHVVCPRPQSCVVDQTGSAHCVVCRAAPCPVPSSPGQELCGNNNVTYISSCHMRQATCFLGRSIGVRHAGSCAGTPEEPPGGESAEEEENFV

[9] = molecular target: Dickkopf-related protein 1 (Homo sapiens) (UniProt O94907); test: small molecules binding DKK1 protein – biochemical, small-molecule microarray, 635 nm fluorescence scan, primary screen (AID 1106); conditions: higher = more signal;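 also: score merges emission near 667 nm with signal to noise over three replicate slides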
Chain of Dickkopf-related protein 1 (Homo sapiens) (O94907 whole entry, looked up): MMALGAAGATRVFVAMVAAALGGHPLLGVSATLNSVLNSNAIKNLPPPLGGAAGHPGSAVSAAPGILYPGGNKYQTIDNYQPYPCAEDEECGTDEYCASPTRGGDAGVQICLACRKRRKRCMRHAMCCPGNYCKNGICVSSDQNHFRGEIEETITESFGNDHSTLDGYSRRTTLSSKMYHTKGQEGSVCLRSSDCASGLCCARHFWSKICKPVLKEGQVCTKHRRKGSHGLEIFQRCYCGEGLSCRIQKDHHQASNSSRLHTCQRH

[10] = tested on: Inhibin beta A chain (activin A); test: small molecules binding activin A – biochemical, small-molecule microarray, 635 nm fluorescence scan, primary screen (AID 1107); conditions: INHBA, higher = more signal;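 also: mouse activin A protein probed at 4.33 µg/mL on printed slides; score merges bound-protein fluorescence near 667 nm with spot signal-to-noise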

Compound | composite z-score [1] | composite z-score [2] | composite z-score [3] | z-score [4] | composite z-score [5] | composite z-score [6] | composite z-score [7] | composite z-score [8] | composite z-score [9] | composite z-score [10]
CN(C)CCCCNC(=O)[C@H]1C[C@H]2C(=O)N[C@@H](CCCCN(C)C)C(=O)N2[C@H]1c1ccc(O)cc1 | 1.12 | -0.265 | -0.508 | -1.73 (inactive) | 0.174 | -0.0777 | 0.821 | 0.592 | 1.16 | -0.0636
COc1cccc(C)c1NC(=O)O[C@H]1[C@H](OC(=O)Nc2ccccc2)[C@@H](OC(=O)Nc2ccccc2)[C@@H](OC)O[C@@H]1CO | 1.5 | 0.266 | 0.553 | 0.449 (inactive) | 1.34 | 0.927 | 0.191 | 1.48 | 0.474 | 0.525
C[C@]1(C(=O)NC2CC2)c2ccccc2C(=O)N(Cc2cc(F)cc(C(F)(F)F)c2)[C@H]1c1ccc(CO)cc1 | 0.938 | -0.554 | 0.87 | -0.224 (inactive) | -0.698 | -1.08 | -1.16 | -0.801 | -1.46 | -0.672
COCCCNC(=O)[C@@]1(Cc2ccccc2I)c2ccccc2C(=O)N(Cc2ccccc2C(F)(F)F)[C@H]1c1ccc(CO)cc1 | 0.228 | 0.201 | 0.883 | 0.544 (inactive) | 0.0125 | -0.559 | -1.71 | -0.961 | -1.68 | -0.601
CCOC(=O)C[C@H]1[C@H](OC(=O)c2ccc(-c3ccccc3)cc2)[C@@H](NC(=O)c2ccc(-c3ccccc3)cc2)c2cc(OCCCO)ccc2N1C(=O)c1ccccc1 | 0.518 | 0.685 | 0.365 | 0.594 (inactive) | 0.79 | 0.477 | 0.101 | 0.719 | 0.69 | -0.12
O=C1C2C=CC(C(O)C(c3ccccc3)c3ccccc3)N(Nc3ccccc3F)C2C(=O)N1c1ccccc1 (stereo not given) | 0.802 | 0.632 | 0.786 | 0.34 (inactive) | 1.38 | 1.32 | 0.292 | 1.39 | 0.0465 | 0.875
C=CCN1C(=O)[C@@]2(O[C@@H](CCO)[C@H]([Si](C)(C)c3ccc(OC)cc3)[C@H]2C)c2cc(N3CCCCC3=O)ccc21 | 0.774 | -0.0333 | 0.0918 | -2.02 (inactive) | 0.839 | 0.399 | 0.169 | 0.547 | 0.342 | 0.488
CCCNC(=O)[C@@]1(Sc2ccc(C)cc2)CC(=O)N(Cc2cc(C(F)(F)F)cc(C(F)(F)F)c2)[C@@H]1c1ccc(CO)cc1 | -0.441 | -0.09 | 0.738 | -1.58 (inactive) | 0.0468 | -0.365 | -0.738 | -0.888 | -1.2 | 0.108
O=C(O)C1=CC[C@H]2C(=O)N(c3ccccc3)C(=O)[C@@H]12 | 0.767 | 0.45 | 0.682 | 0.727 (inactive) | 0.855 | 1.04 | 0.325 | 1.11 | 0.0793 | 1.23
CCCN1C(=O)[C@@]2(c3ccc([N+](=O)[O-])cc3)CC(=O)N(C3CCCCC3)[C@@H]2c2ccc(CO)cc21 | 0.219 | 0.27 | -0.12 | -0.237 (inactive) | 0.453 | 0.478 | 0.121 | 0.41 | 1.2 | 0.898
COc1ccc(-c2cc3c(c(CCc4ccccc4)n2)[Si](C(C)C)(C(C)C)O[C@H]3c2ccccc2)cn1 | -0.576 | 0.0477 | -0.12 | -0.879 (inactive) | 0.332 | -0.237 | -0.0109 | 0.362 | -0.0079 | 0.343
COC(=O)[C@@]1(Cc2ccc(OC)cc2)[C@@H]2[C@@H](CC(=O)[C@H]2CC(=O)C(=O)N(C)C)CN1C(=O)c1ccccc1 | 0.625 | 1.64 | 1.49 | -1.53 (inactive) | 1.27 | 1.18 | 0.638 | 1.17 | -0.458 | 0.18
CCOC(=O)C[C@H]1[C@H](OC(=O)c2cc3ccccc3oc2=O)[C@@H](NC(=O)Cc2ccc(OC)cc2)c2cc(OCCCO)ccc2N1C(=O)Cc1ccc(OC)cc1 | 0.776 | -0.249 | -0.43 | -1.28 (inactive) | 0.703 | 0.382 | 0.455 | 0.789 | 0.328 | 0.156
CC(CO)N1C(=O)[C@@H]2[C@H]3C(=O)OCC=C[C@H]3OC23C=CCN(c2ccc4ccccc4c2)C(=O)[C@@H]13 (stereo not given in full) | -0.893 | -0.0682 | 0.725 | 0.445 (inactive) | -0.916 | -1.56 | -1.64 | -1.66 | -1.83 | -1.18
C=C(COC)/C(=C/C[C@@H](OC(C)=O)c1cccc(OCCO)c1)c1cnc2ccccc2c1 | -0.219 | 0.15 | 0.322 | -0.302 (inactive) | 1.56 | 0.917 | 1.26 | 1.55 | 1.02 | 1.93
C=C(COC)C(=O)CC[C@H](OC(C)=O)c1ccc(CO)o1 | 1.44 | -0.362 | -0.566 | -1.35 (inactive) | 0.757 | -0.646 | -0.0826 | 0.47 | 0.488 | 1.03

Compound | composite z-score [1] | composite z-score [2] | composite z-score [3] | z-score [4] | composite z-score [5] | composite z-score [6] | composite z-score [7] | composite z-score [8] | composite z-score [9] | composite z-score [10]
CC(C)C[C@@H]1NC(=O)[C@@H]2C[C@H](C(=O)NCCCCCNC(=O)CS)[C@H](c3ccc(O)cc3)N2C1=O | 1.67 | -0.1 | -0.03 | -3.37 (inactive) | -0.113 | -0.0192 | 0.135 | 0.286 | 0.353 | -0.111
COCCOC(=O)N1C(=O)[C@@]2(c3cc(C#CCNC(N)=O)ccc31)[C@H](C(=O)Nc1nc3ccccc3s1)[C@H]1C(=O)O[C@H](c3ccccc3)[C@H](c3ccccc3)N1[C@@H]2c1ccc(O)cc1 | 0.576 | 0.406 | 0.774 | 1.05 (inactive) | 0.777 | 1.06 | 0.195 | 0.783 | 0.393 | 0.719
CN(C)CCCC[C@@H]1NC(=O)[C@H]2C[C@@H](C(=O)NCCCCCCNC(=O)CS)[C@@H](c3cccc(OCCO)c3)N2C1=O | 0.872 | 0.094 | 0.366 | 0.624 (inactive) | 0.124 | 0.846 | -0.166 | -0.606 | 0.156 | -0.364
COCCOC(=O)N1C(=O)[C@@]2(c3ccccc31)[C@H](C(=O)Nc1nc3ccccc3s1)[C@H]1C(=O)O[C@H](c3ccccc3)[C@H](c3ccccc3)N1[C@@H]2c1ccccc1OCCO | 1.53 | 0.114 | 0.653 | -0.794 (inactive) | 0.906 | 0.783 | 0.209 | 0.678 | 0.0159 | 0.769
C=CCOC(=O)[C@H]1[C@@H]2C(=O)O[C@@H](c3ccccc3)[C@@H](c3ccccc3)N2[C@@H](c2ccc(OCCOC(=O)[C@H]3C[C@H]4C(=O)NCC(=O)N4[C@H]3c3ccc(O)cc3)cc2)[C@]12C(=O)Nc1ccccc12 | 1.33 | 0.101 | 0.116 | 0.417 (inactive) | 1.28 | 1.3 | 0.756 | 1.23 | 0.974 | 0.511
C=CCC(OC(C)=O)[C@@H]1[C@@H](N(Cc2cccc3ccccc23)C(=O)c2ccc(C)cc2)c2cc(OCCCO)ccc2N1C(=O)Cc1ccc2ccccc2c1 (stereo not given in full) | -0.542 | 0.0891 | 0.135 | -1.86 (inactive) | -0.123 | -0.0662 | 0.13 | -0.345 | 0.248 | 1.34
COc1ccc([Si](C)(C)[C@H]2[C@H](CC(=O)N3CCC[C@H]3CO)O[C@@]3(C(=O)N(C)c4c(Br)cc(C)cc43)[C@@H]2C)cc1 | 1.91 | 0.94 | 0.244 | 0.00593 (inactive) | 1.5 | 1.32 | 0.775 | 1.16 | 1.08 | 1.34
COc1ccc([Si](C)(C)[C@H]2[C@H](CC(=O)N3CCC[C@H]3CO)O[C@@]3(C(=O)N(C)c4ccccc43)[C@@H]2C)cc1 | 0.364 | 0.214 | -0.159 | 0.361 (inactive) | 0.105 | -0.102 | 0.335 | 0.705 | 0.588 | 1.48
C=CC[C@]1(C(=O)NCCN2CCOCC2)N=C(c2ccc(OCCCO)cc2)O[C@H]1c1ccccc1 | 1.52 | -0.0845 | 0.942 | -0.4 (inactive) | 0.3 | 0.866 | -0.0911 | 0.281 | 0.418 | 0.772
COCCOC(=O)N1C(=O)[C@@]2(c3cc(C#CCNC(N)=O)ccc31)[C@H](c1ccc(O)cc1)N1[C@H](c3ccccc3)[C@H](c3ccccc3)OC(=O)[C@H]1[C@@H]2C(=O)N1CCc2cc(OC)c(OC)cc2C1 | 0.391 | 0.206 | 0.493 | -1.41 (inactive) | 1.19 | -0.447 | 0.292 | 1.2 | 0.372 | 0.899
C=CCNC(=O)[C@H]1[C@@H]2C(=O)O[C@@H](c3ccccc3)[C@@H](c3ccccc3)N2[C@@H](c2ccc(OCCO)cc2)[C@]12C(=O)N(C(=O)OCCOC)c1ccc(C#CCNC(N)=O)cc12 | 1.27 | 0.02 | 0.687 | 0.0908 (inactive) | 1.3 | 0.998 | 0.686 | 0.989 | 0.998 | 0.823
CCCC1(C(=O)OC)C=C2C(=C(C(C)C)C(=O)C2C)CN1 (stereo not given) | -0.129 | 0.759 | 0.813 | 1.44 (inactive) | -0.474 | -1.63 | -0.648 | -0.911 | -0.724 | 1.17
O=C1C[C@@](C(=O)NCC(F)(F)F)(c2ccc([N+](=O)[O-])cc2)[C@@H](c2ccc(CO)cc2I)N1CC12CC3CC(CC(C3)C1)C2 | 1.5 | -0.113 | 0.0558 | -1.85 (inactive) | 0.343 | 0.785 | 0.237 | 0.406 | -0.0464 | 0.227
O=C(NCC(F)(F)F)[C@@H]1c2ccccc2C(=O)N(Cc2cc(C(F)(F)F)cc(C(F)(F)F)c2)[C@H]1c1ccc(CO)cc1 | 1.78 | -0.207 | 0.272 | 0.245 (inactive) | 0.728 | -0.137 | -0.284 | -0.145 | 0.382 | 0.0807
C=C(C(=O)CC[C@@H](OC(=O)c1ccccc1-c1ccccc1C(=O)O)c1ccc(OCCO)cc1)C(C)C | 0.994 | -0.0581 | -0.375 | 0.379 (inactive) | 1.22 | 0.674 | 0.267 | 1.08 | 0.776 | 0.768
CCOC(=O)C1=CC[C@@H](c2ccccc2)N(S(=O)(=O)c2ccc(C)cc2)[C@@H]1C#N | 0.921 | 0.386 | 0.868 | 0.694 (inactive) | 0.562 | -0.199 | -0.181 | 0.364 | -0.542 | 0.767
